# NPR2 activator: human GC-B receptor activators, primary screen, HEK293 GC-B cells, cGMP TR-FRET, EC30 CNP; Atrial natriuretic peptide receptor 2 (Homo sapiens), P20594; activation, % at 10 µM; AID 1920062, 2024; 0.11% of 370,000 active; 0% at EC30 CNP, 100% saturating CNP;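 active = activation at 10 µM reaching about 35% in either raw or pattern-adjusted values, limit read from the data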
# NSD2 HMT inh: NSD2 histone methyltransferase inhibitors, primary screen, biochemical, AlphaScreen, single concentration, set 2; Histone-lysine N-methyltransferase NSD2 (Homo sapiens), O96028; AID 743445, 2014; inhibition, % at 12.5 µM; NSD2 peptide methylation, 120 min; 0.54% of 310,000 active; in the data active = inhibition above about 50%
# Rce1 inh: yeast Rce1p protease inhibitors, primary screen, biochemical, fluorescence, cell-free homogeneous; CAAX prenyl protease 2 (Saccharomyces cerevisiae (strain ATCC 204508 / S288c)), Q03530; yeast membranes, quenched prenylated peptide cleavage fluorescence; calls only; 0.27% of 290,000 active; AID 2563, 2010;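 active = fall in fluorescence gain of 50% or more versus controls, with final raw signal at or below 3038400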
# Target sequence (Q03530 whole entry, looked up): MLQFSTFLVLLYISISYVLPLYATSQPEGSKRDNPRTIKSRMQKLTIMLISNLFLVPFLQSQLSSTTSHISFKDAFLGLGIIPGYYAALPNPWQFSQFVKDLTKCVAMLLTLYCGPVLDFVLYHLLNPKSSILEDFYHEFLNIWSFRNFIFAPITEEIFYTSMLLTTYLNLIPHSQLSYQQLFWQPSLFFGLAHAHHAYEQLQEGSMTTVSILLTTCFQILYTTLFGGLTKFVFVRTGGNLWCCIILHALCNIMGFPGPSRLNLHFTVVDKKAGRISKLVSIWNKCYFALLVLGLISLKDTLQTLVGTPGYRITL
# GC-A act: GC-A stimulated cGMP production enhancers – HEK293 GC-A cells, cGMP TR-FRET, EC30 ANP, primary screen | Atrial natriuretic peptide receptor 1 (Homo sapiens), P16066 | AID 1671463, 2021 | 0% at EC30 ANP, 100% saturating ANP | 0.14% of 370,000 active | activation, % at 10 µM; in the data active = activation above about 40%
# V-ATPase pH: regulators of yeast V-ATPase proton pumping, primary screen, pHLuorin cytosolic pH fluorescence; S. cerevisiae; 0.37% of 350,000 active; AID 504577, 2011; response, % at 10 µM; in the data active = response mostly above about 7.3%, no sharp cut-off; inactive = mostly below about 5.4%; note: actives read high
# Efflux pump inh: inhibitors of Candida efflux pumps in yeast, primary screen, S. cerevisiae, Nile Red, multiplex; inhibition, % at 10 µM; 0.44% of 330,000 active; S. cerevisiae Candida pump triplex; AID 485275, 2010;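 active = plate passing quality check with inhibition over a set limit, or well fluorescence over plate mean plus 4 SD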;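 note: Nile Red retained in pooled yeast measured as flow cytometry median fluorescence; higher means more Nile Red kept so more efflux inhibition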
# Yeast cmpd fluor: flagged as fluorescent in efflux inhibitor counter-screen; shares compounds with Efflux pump inh; S. cerevisiae AD/pABC3, compound fluorescence, flow cytometry; fluorescence ratio to DMSO, % at 10 µM; 4% of 1,700 active;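 active = fluorescence ratio to DMSO above its plate's cutoff, the plate mean ratio plus 5 SD, cut at about 210% in these data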;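 note: unstained yeast with no Nile Red so the signal is compound autofluorescence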
# CaMdr1 efflux inh: inhibitors of Candida albicans Mdr1 efflux, confirmation, flow cytometry, singleplex, Cherry Pick1 set; inhibition, % at 10 µM; shares compounds with Efflux pump inh; 1% of 1,700 active; S. cerevisiae AD/CaMDR1, Nile Red efflux; in the data active = inhibition above about 26%;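 note: higher means more Nile Red retained so more efflux inhibition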
# CaCdr2 efflux inh: inhibitors of Candida albicans Cdr2 efflux pump, confirmation, S. cerevisiae AD/CaCDR2, flow cytometry, cherry pick 1, singleplex; shares compounds with Efflux pump inh; Nile Red retention; Nile Red retention ratio vs DMSO, % at 10 µM; 4% of 1,700 active; AID 588520, 2011; in the data active = Nile Red retention ratio vs DMSO above about 190%;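 note: higher ratio means more blocking of Cdr2 efflux of the dye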
# Cdr1 pump inh: inhibitors of Candida albicans Cdr1 efflux pump, confirmation, S. cerevisiae AD/CaCDR1, flow cytometry, cherry pick 1, singleplex | Nile Red efflux | inhibition, % at 10 µM | shares compounds with Efflux pump inh | 1% of 1,700 active;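 active = inhibition above the screen-wide mean plus twice its standard deviation, cut at about 32% in these data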
# Numbers stand for hits; i = inactive; nt = not tested or not shown; + = active, no number. Only some compounds are listed: those with a hit (about 1.6% of all), similar ones and a draw of the others.
SMILES,NPR2 activator,NSD2 HMT inh,Rce1 inh,GC-A act,V-ATPase pH,Efflux pump inh,Yeast cmpd fluor,CaMdr1 efflux inh,CaCdr2 efflux inh,Cdr1 pump inh
CC[n+]1ccc(/C=C/c2c[nH]c3ccccc23)cc1,i,i,i,i,i,2.3,i,i,i,i
O=C1C(Cl)=C(Nc2ccc3cn[nH]c3c2)C(=O)c2ccccc21,i,nt,i,i,i,0.7,i,i,i,i
CC(C)CNC(=O)c1cccc2c(-c3cccc(C(N)=O)c3)coc12,i,i,nt,i,nt,nt,nt,nt,nt,nt
C=CC[C@H]1c2ccccc2[C@H]2N3N=Cc4ccccc4[C@H]3[C@H](CCc3ccccc3)C(=O)N2N1C(=O)c1ccccc1,i,nt,nt,i,nt,nt,nt,nt,nt,nt
COC(=O)[C@]12C[C@H](CC(=O)N3CCOCC3)C(=O)N(Cc3ccco3)C1=C[C@H](C(C)C)O[C@@H]2C1CC1,i,nt,nt,i,nt,nt,nt,nt,nt,nt
O=C(Nc1ccc(NC(=O)c2ccccc2Cl)c(Cl)c1)c1ccccn1,i,nt,nt,i,nt,nt,nt,nt,nt,nt
COc1ccccc1N1CCN(C2CCN(C(=O)c3ccc(F)cc3)CC2)CC1,i,i,i,i,i,i,nt,nt,nt,nt
CC(=O)NC1=NC(=O)/C(=C/c2cc(C)n(-c3ccc(NC(C)=O)cc3)c2C)S1,i,i,i,i,i,1.4,i,i,i,i
C[n+]1ccccc1/C=C1\Sc2ccccc2N1CCO,i,i,i,i,i,i,nt,nt,nt,nt
N#Cc1cc(S(=O)(=O)c2ccccc2)c(N)[nH]c1=O,i,i,i,i,i,i,nt,nt,nt,nt
NC(=O)c1nc(-c2ccco2)nc2c1[nH]c(=O)n2-c1ccc(Cl)c(Cl)c1,i,i,i,i,i,1.2,i,i,i,i
Cc1nc2ccc(NC(=O)c3ccc(F)cc3Cl)cc2c(=O)[nH]1,i,i,nt,i,nt,nt,nt,nt,nt,nt
CN1CCN(C(=O)c2ccc3nc(-c4ccc(F)cc4)c(-c4ccc(F)cc4)nc3c2)CC1,nt,i,nt,nt,nt,nt,nt,nt,nt,nt
O=C(Nc1ccc(Nc2ccccc2)cc1)C(Cl)Cl,i,i,i,i,i,20.2,i,i,i,i
O=C(NC(=S)Nc1ccc2[nH]c(=O)[nH]c2c1)c1ccccc1Cl,i,i,i,i,i,6.2,i,i,i,i
C[C@H]1[C@H](NC(=O)c2ccc(Cl)c(Cl)c2)CC[C@@]23CCCN2C(=O)CCC[C@@H]13,i,nt,nt,i,nt,nt,nt,nt,nt,nt
COC(=O)c1ccccc1NC1OC(=O)c2ccccc21 (stereo not given),i,i,i,i,i,91,i,i,i,i
O=C(O)c1cccc(N2C(=O)c3ccc(C(=O)c4cccc([N+](=O)[O-])c4)cc3C2=O)c1,i,i,i,i,i,i,nt,nt,nt,nt
COc1ccc(CC(=O)Nc2ccc(NC(=O)c3ccc(Br)cc3)cc2)cc1OC,i,i,i,i,i,0.8,i,i,i,i
O=C(NCC1CCCO1)c1coc2nc3ccccc3nc12 (stereo not given),i,i,i,i,i,i,nt,nt,nt,nt
O=C1CC(c2ccsc2)Sc2ccccc2N1 (stereo not given),i,i,i,i,i,i,i,i,i,i
Cc1cccc(NC(=O)/C(C#N)=C/c2cn(CC(=O)NCc3ccco3)c3ccccc23)c1C,i,i,i,i,i,11.1,i,i,i,i
Cc1cnn(-c2ccccc2)c1NC(=O)COCc1ccccc1,i,nt,nt,i,nt,nt,nt,nt,nt,nt
O=C(Nc1ccccc1Cl)c1ccccc1Oc1ccc(C(F)(F)F)cc1[N+](=O)[O-],i,nt,nt,i,i,0.4,i,i,i,i
C=CC[C@@H](CC(=O)N(CCO)Cc1ccccc1)C(=O)N[C@H](COC(=O)[C@@H](CC=C)Cc1ccc(F)cc1)Cc1c[nH]c2ccccc12,i,nt,nt,i,i,162.3,i,135.8,i,135.5
SMILES,NPR2 activator,NSD2 HMT inh,Rce1 inh,GC-A act,V-ATPase pH,Efflux pump inh,Yeast cmpd fluor,CaMdr1 efflux inh,CaCdr2 efflux inh,Cdr1 pump inh
CCCC(=O)Nc1cc(-c2nn(C)c(=O)c3ccccc23)ccc1N1CCOCC1,i,i,i,i,i,i,nt,nt,nt,nt
COc1ccc(C#Cc2ccc3c(c2)[C@H]2[C@H](CCN2S(=O)(=O)c2ccccc2F)[C@H](CO)N3C)cc1,i,nt,nt,i,nt,nt,nt,nt,nt,nt
COc1ccc(CCNC(=O)C2CCN(S(=O)(=O)N3CCC4(CC3)OCCO4)CC2)cc1OC,i,i,i,i,i,1.3,i,i,i,i
O=C1CCCC(=O)C1=C1SCCCS1,i,i,i,i,i,6.5,i,i,i,i
CC1(C)Cc2c(c(N3CCOCC3)nc3sc(C#N)c(N)c23)CS1,i,i,i,i,i,i,nt,nt,nt,nt
Nn1c(SCC(=O)N2c3ccccc3Sc3ccc(Cl)cc32)nnc1-c1cc(-c2ccc(F)cc2)n[nH]1,i,i,nt,i,nt,nt,nt,nt,nt,nt
COc1ccc(Cl)cc1C(=O)O/N=C(\N)c1ccc(Cl)cc1,i,i,i,i,i,6.5,i,i,i,i
C[C@H]1[C@H](c2ccccc2)OC(O)([C@H](Cc2ccccc2)NC(=O)OC(C)(C)C)CN1C (stereo not given in full),i,i,nt,i,nt,nt,nt,nt,nt,nt
O=C1OC(Nc2ccc(F)cc2F)c2ccccc21 (stereo not given),i,i,i,i,i,i,nt,nt,nt,nt
COC(=O)[C@]12C[C@H](CC(=O)NCc3cccc4ccccc34)C(=O)N(Cc3ccco3)C1=C[C@H](C1CCCC1)O[C@@H]2C,i,nt,nt,i,nt,nt,nt,nt,nt,nt
O=C(c1sc2ccccc2c1Cl)N1CCN(c2ccccc2F)CC1,i,i,i,i,i,21,i,i,i,i
O=C(c1cc2c(ccc3ccccc32)o1)N1CCN(c2ncc(C(F)(F)F)cc2Cl)CC1,i,i,i,i,i,51.7,i,i,i,i
CC(C)(C)c1cc(C(=O)N/N=C/c2ccccn2)n[nH]1,i,i,i,i,i,i,nt,nt,nt,nt
O=[N+]([O-])c1ccc(COc2ccc(-c3[nH]ncc3-c3ccc(Cl)cc3)c(O)c2)cc1,i,i,i,i,i,18,i,i,i,i
c1ccc(CCSc2nnc(-c3cccnc3)n2Cc2ccccc2)cc1,i,i,nt,i,nt,nt,nt,nt,nt,nt
